Common to all, as to parameters: scale not given: direction of the effect not stated beside the values
The target of assay [1] is Protein translocase subunit SecA (Escherichia coli (strain K12)) (UniProt P10408). Description: Assay to Identify E. coli SecA ATPase Inhibitors. The format is functional. The following applies: 30 µM.
Assay [2] has as its target T1, Ubiquitin-activating enzyme e1, putative (Leishmania donovani (strain BPK282A1)) (UniProt E9BSI1).
T1 sequence (whole entry): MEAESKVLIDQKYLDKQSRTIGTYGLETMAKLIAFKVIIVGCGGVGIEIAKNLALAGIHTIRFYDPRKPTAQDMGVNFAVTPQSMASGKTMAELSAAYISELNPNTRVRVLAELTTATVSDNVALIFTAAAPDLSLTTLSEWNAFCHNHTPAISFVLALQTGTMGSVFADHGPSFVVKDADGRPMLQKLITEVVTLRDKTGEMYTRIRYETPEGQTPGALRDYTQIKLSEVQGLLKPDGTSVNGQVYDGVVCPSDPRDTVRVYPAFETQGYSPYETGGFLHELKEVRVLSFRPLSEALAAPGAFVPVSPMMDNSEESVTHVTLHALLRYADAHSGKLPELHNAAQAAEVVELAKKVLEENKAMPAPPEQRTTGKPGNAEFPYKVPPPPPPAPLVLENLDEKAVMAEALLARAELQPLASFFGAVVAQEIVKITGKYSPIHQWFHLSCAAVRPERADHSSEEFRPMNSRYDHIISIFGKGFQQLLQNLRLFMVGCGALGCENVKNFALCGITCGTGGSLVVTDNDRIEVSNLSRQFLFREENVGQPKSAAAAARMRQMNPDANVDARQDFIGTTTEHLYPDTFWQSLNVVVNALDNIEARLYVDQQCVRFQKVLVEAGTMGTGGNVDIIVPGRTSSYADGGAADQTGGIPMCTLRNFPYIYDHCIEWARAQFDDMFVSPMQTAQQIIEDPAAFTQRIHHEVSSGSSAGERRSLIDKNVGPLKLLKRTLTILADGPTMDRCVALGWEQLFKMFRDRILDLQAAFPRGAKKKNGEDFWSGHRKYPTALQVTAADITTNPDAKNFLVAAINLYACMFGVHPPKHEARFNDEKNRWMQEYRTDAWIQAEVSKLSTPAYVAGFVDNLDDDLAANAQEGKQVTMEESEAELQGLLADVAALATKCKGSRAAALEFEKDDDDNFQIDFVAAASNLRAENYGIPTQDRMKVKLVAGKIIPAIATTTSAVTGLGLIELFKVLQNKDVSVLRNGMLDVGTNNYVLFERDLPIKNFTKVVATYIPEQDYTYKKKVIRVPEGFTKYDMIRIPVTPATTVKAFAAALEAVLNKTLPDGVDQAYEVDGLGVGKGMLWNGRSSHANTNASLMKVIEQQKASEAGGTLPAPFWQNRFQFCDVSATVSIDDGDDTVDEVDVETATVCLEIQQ
Nature of the assay: Leishmania donovani Ubiquitin Activating Enzyme (LdE1). The format is functional. The following applies: 30 µM.

Assay [3] addresses T2, Aspartate--tRNA(Asp/Asn) ligase (Mycobacterium tuberculosis (strain ATCC 25618 / H37Rv)) (UniProt P9WFW3).
T2 sequence (whole entry): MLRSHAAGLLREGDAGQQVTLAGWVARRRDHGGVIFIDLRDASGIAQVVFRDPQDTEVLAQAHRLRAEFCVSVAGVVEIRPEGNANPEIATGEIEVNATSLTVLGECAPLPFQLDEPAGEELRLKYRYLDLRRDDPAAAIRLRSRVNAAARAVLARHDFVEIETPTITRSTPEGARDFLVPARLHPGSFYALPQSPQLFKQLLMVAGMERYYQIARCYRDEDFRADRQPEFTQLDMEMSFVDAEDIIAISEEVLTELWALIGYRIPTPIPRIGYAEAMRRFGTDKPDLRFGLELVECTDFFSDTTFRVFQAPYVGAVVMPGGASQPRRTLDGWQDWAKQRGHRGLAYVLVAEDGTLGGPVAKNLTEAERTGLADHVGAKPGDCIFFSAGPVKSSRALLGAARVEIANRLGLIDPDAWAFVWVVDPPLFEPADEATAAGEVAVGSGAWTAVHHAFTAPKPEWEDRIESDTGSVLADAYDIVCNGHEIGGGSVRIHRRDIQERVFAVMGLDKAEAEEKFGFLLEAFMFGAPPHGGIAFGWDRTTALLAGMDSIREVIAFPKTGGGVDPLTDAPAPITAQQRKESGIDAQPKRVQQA
Nature of the assay: Assay for Asp RNA synthetase-1 from Mycobacterium tuberculosis. The format is functional. The following applies: 30 µM.

Assay [4] deals with Sialic acid-binding Ig-like lectin 9 (Homo sapiens) (UniProt Q9Y336). Nature of the assay: Hs-Siglec9 ALPHAscreen SOP 20170721. To be noted: 10 µM. A general note: Alpha assays give light when donor and acceptor beads are brought close together.
Sialic acid-binding Ig-like lectin 9 (Homo sapiens), sequence (Q9Y336 whole entry): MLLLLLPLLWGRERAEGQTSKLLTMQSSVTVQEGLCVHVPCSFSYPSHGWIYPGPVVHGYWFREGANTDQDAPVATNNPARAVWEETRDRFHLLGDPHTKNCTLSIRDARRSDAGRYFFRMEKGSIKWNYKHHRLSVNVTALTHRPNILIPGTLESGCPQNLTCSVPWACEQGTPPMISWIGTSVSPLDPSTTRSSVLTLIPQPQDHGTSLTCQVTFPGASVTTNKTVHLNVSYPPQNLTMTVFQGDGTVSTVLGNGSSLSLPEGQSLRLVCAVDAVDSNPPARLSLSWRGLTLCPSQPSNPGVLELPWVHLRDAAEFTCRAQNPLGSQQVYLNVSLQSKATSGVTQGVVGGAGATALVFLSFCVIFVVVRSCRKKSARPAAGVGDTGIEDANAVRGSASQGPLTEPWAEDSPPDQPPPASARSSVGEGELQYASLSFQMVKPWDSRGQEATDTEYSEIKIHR
The subject of a further assay is Trypanosoma cruzi. Nature of the assay: Trypanosoma cruzi phosphomannomutase and mannose-1-phosphate guanylyltransferase assay. Format: functional. The following applies: 10 µM.
Assay [5] concerns the target T3, Arginase-2, mitochondrial (Homo sapiens) (UniProt P78540).
T3 sequence (whole entry): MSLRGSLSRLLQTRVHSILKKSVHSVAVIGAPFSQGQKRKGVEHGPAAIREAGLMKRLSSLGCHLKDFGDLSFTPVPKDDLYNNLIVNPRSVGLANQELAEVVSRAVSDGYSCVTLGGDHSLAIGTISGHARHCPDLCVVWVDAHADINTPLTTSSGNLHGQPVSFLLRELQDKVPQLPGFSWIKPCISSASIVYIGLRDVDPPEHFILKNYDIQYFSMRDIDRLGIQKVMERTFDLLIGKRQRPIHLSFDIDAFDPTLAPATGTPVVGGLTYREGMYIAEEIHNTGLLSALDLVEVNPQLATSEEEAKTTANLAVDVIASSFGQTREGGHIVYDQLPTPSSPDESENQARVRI
Description: in vitro enzyme assay to detect the production of urea directly proportional to the activity of Arginase II. Further: in the data most compounds retested in dose-response had high values. The following applies: 33.3 µM. Format: functional.

Assay [6] has as its target T4, Proteasome subunit beta (Trypanosoma cruzi) (UniProt O96673).
T4 sequence (whole entry): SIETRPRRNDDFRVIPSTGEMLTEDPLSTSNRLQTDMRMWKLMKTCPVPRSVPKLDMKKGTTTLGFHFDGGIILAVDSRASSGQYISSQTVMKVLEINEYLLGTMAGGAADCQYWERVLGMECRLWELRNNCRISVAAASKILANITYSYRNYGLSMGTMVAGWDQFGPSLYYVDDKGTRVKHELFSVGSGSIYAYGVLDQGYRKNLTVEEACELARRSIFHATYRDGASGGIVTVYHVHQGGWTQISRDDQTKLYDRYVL
Description: Trypanosoma cruzi proteasome chymotrypsin-like activity (TcProtChymo) assay. Further: in the data most compounds retested in dose-response had high values. The format is functional. The following applies: 9.37 µM.

The species entered for a further assay is Homo sapiens. Nature of the assay: To identify inhibition of the IFN signalling (Jak-Stat) pathway via expression of an eGFP reporter gene under the control of an IFN-stimulated response element (ISRE) containing MxA promoter. The following applies: 30 µM. The format is functional. A general note: A reporter such as luciferase makes a cellular process visible.

Assay [7] deals with Shiga toxin 2 (Escherichia coli O157:H7) (UniProt P09385+P09386). Description: E. coli 0.157:H7 Shiga Toxin SOP - stx2 screening assay. Format: functional. To be noted: 30 µM.
The target of assay [8] is T5, Tyrosyl-tRNA synthetase, putative (Trypanosoma cruzi (strain CL Brener)) (UniProt Q4DSP6).
T5 sequence (whole entry): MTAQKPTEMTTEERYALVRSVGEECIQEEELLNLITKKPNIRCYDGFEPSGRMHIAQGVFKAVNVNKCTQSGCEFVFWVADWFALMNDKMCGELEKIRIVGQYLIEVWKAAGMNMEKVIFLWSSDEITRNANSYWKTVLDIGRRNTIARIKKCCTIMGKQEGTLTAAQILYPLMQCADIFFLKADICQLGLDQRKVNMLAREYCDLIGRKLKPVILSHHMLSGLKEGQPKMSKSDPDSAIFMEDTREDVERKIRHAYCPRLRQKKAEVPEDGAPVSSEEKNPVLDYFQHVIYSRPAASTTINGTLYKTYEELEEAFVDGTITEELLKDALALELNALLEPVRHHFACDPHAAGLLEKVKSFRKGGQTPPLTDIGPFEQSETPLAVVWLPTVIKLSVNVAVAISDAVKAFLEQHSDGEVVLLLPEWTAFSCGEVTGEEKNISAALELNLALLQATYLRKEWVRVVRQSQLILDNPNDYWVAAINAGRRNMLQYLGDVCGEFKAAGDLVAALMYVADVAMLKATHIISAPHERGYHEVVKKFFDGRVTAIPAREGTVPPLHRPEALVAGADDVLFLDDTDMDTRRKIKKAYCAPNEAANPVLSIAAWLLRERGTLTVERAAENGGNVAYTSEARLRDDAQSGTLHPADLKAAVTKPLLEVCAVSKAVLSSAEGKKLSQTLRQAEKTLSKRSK
Nature of the assay: Trypanosoma cruzi tyrosyl tRNA synthetase (TcYRS) _High Tyrosine SOP. Further: in the data most compounds retested in dose-response had high values. Format: functional. The following applies: 30 µM.

Assay [9] has as its target T5, Tyrosyl-tRNA synthetase, putative (Trypanosoma cruzi (strain CL Brener)). Nature of the assay: Trypanosoma cruzi tyrosyl tRNA synthetase (TcYRS) SOP. Format: functional. To be noted: 30 µM.
Assay [10] addresses Chromo domain-containing protein 1 (Saccharomyces cerevisiae (strain ATCC 204508 / S288c) (Baker's yeast)) (UniProt P32657). Description: ScCHD-1 Enzyme Inhibition Assay. Further: in the data most compounds retested in dose-response had high values. The format is functional. The following applies: 30 µM.

Our source for the Percent Effect values is ChEMBL document CHEMBL3988442, “University of Dundee, Small-Polar-MMV Screening Library” (2021).

For part of these data: Potency and affinity values are given separately.

Chromo domain-containing protein 1 (Saccharomyces cerevisiae (strain ATCC 204508 / S288c) (Baker's yeast)), sequence (P32657 whole entry, the tested form may be a part): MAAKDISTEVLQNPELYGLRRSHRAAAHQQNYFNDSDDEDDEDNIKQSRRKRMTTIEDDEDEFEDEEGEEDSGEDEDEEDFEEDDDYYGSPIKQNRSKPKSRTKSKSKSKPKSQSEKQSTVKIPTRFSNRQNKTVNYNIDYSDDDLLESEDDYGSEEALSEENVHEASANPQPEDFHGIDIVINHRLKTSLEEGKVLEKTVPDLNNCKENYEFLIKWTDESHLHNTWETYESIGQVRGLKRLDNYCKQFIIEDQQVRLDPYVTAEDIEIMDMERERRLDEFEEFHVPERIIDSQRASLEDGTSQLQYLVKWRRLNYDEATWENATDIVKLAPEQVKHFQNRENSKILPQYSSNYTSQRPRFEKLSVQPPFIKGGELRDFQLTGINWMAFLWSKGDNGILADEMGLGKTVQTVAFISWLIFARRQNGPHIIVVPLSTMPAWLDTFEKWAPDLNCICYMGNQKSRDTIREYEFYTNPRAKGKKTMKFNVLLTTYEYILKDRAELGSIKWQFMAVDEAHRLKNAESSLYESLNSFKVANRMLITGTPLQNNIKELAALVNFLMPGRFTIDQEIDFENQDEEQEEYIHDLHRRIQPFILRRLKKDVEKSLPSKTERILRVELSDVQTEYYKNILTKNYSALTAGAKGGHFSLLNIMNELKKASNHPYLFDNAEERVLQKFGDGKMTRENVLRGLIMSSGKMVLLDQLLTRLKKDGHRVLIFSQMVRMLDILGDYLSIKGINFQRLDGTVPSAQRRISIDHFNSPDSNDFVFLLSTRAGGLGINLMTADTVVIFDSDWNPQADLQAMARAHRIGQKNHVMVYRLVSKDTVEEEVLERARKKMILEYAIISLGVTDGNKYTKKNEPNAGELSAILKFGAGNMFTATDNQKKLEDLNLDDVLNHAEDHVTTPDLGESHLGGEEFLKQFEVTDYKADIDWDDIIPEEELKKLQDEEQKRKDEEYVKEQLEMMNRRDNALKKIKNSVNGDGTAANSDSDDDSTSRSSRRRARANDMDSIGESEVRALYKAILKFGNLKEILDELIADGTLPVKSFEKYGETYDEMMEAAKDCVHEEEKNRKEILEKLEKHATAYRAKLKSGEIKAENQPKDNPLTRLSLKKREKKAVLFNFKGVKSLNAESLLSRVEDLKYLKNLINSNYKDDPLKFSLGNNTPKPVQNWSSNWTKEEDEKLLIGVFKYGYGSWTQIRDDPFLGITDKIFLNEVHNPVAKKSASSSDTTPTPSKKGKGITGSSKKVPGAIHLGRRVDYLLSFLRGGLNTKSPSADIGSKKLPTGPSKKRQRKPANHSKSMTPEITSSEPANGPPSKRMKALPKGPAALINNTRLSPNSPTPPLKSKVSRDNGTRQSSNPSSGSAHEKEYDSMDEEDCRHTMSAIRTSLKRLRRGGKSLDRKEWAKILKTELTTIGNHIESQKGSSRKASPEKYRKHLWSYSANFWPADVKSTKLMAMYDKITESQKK
Protein translocase subunit SecA (Escherichia coli (strain K12)), sequence (P10408 whole entry): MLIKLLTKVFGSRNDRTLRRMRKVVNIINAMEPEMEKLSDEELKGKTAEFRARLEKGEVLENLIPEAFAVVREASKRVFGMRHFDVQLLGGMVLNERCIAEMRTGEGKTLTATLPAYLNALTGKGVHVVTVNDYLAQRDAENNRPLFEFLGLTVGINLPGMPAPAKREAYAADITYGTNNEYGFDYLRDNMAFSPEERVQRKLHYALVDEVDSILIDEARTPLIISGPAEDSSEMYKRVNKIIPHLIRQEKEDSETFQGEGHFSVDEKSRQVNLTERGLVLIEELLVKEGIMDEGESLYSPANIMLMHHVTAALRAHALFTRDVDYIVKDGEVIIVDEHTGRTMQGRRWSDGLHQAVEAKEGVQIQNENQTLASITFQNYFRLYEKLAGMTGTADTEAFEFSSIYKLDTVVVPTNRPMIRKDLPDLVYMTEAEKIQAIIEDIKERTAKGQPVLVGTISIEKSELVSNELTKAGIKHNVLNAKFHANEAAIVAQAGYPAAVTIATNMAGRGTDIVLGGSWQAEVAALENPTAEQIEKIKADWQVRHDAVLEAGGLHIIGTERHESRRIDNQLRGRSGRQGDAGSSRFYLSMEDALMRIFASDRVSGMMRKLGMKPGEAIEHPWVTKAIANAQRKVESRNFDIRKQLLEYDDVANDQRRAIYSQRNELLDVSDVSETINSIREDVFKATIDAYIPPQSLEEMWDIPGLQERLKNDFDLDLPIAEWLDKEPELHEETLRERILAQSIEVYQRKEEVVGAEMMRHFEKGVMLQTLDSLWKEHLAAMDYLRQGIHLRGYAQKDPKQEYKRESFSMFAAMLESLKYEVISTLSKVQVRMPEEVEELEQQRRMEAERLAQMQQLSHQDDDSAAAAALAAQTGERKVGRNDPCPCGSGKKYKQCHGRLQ

With `CCCN1C(=O)CC2(CCCNC2)C1=O` (stereo not drawn), the Percent Effect was -4.19% in assay [1]; 11.7% in [2]; 3.28% in assay [3]; -2.44% in assay [4]; -1.13% with Trypanosoma cruzi; -0.913% in assay [5]. Moreover, the Percent Effect in assay [6] was 3.86%; in the assay listed under Homo sapiens, -15.1%; in assay [7], 2.28%; in assay [8], 1.93%; in [9], 7.5%; in assay [10], -2.73%.
Take `COCCNC(=O)c1cn(C(C)(C)C)c2ncccc12`: the Percent Effect in assay [1] was 107%; in assay [2], 6.67%; in assay [3] it was 2.31%; in assay [4], -7.99%; with Trypanosoma cruzi it was 0.197%; in [5], 6.2%. In addition, the Percent Effect in assay [6] is 11%; in the assay filed under Homo sapiens, 3.2%; in assay [7], 4%; in [8] it was 0%; in assay [9], 10%; in assay [10], -17.6%.
In the case of `CN1CCC2(CC1)C(=O)N(CC1CC1)c1ccccc12`, the Percent Effect in assay [1] was -2.83%; in [2], 9.09%; in assay [3] it was -2.3%; in assay [4], -0.296%; with Trypanosoma cruzi, -1.69%; in [5] it was 3.65%. Further, the Percent Effect was 1.12% in [6]; 2.83% in the assay filed under Homo sapiens; 4.66% in [7]; -0.966% in assay [8]; 0% in assay [9]; -9.03% in [10].
On to `NC(=O)CN1CCCN(C(=O)Cc2ccc3c(c2)OCO3)CC1`, for which the Percent Effect was -0.196% in assay [1]; 5.33% in [2]; -1.81% in [3]; 2.43% in assay [4]; -7.43% in the assay with Trypanosoma cruzi; 3.55% in assay [5]. Besides, the Percent Effect in assay [6] was 3.48%; in the assay filed under Homo sapiens, 12%; in assay [7], -21.4%; in assay [8], 3.68%; in assay [9] it was 10.3%; in assay [10], -7.19%.
